Results: article PMC7862700, “An all-to-all approach to the identification of sequence-specific readers for epigenetic DNA modifications on cytosine”

Experiments:
Assay in all cases: DAPPL (digital affinity profiling via proximity ligation, sequencing); 10 mM Tris-HCl pH 7.5, 50 mM NaCl, 1 mM DTT, 4% glycerol, room temperature, 30 min; GST-TFs on glutathione beads, 16-mer random dsDNA library, 0.1% formaldehyde crosslink after washing; high values mean tight binding
[1] = biological target: T1, FLI1 (Homo sapiens, UniProt Q01543 1-452); details: protein: recombinant; tags: N-terminal GST; dsDNA, one strand shown
T1 sequence: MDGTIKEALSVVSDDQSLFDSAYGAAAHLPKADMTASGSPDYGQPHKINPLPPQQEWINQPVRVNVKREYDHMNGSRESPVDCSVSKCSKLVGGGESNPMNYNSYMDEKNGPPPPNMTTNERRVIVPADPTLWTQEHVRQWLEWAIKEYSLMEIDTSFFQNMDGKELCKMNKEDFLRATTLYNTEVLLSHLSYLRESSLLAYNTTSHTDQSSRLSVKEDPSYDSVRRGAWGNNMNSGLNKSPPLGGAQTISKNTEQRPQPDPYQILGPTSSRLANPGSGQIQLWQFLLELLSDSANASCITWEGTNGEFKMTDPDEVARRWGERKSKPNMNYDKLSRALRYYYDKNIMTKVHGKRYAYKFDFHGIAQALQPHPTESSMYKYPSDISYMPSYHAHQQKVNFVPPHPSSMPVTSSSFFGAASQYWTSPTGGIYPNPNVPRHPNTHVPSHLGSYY
In short: (§1)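 Sequencing on an Illumina NextSeq500 followed washing, crosslinking with 0.1% formaldehyde, proximity ligation (BsaI/T4 ligase, 1 h, 37 °C) and PCR amplification of pools that had been incubated for 30 min at room temperature with 200 nmole of a random double-stranded 16-mer DNA library in Tris/NaCl/DTT/glycerol buffer. Each pool held DNA-barcoded human transcription factors, expressed in yeast as GST fusions and captured on glutathione beads, plus a tag-only sample. Binding signal is a hexamer's read frequency for a factor divided by its frequency in the tag-only sample.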

[2] = biological target: T2, ELK1 (Homo sapiens, UniProt P19419 1-428); details: protein: recombinant; tags: N-terminal GST; dsDNA, one strand shown
T2 sequence: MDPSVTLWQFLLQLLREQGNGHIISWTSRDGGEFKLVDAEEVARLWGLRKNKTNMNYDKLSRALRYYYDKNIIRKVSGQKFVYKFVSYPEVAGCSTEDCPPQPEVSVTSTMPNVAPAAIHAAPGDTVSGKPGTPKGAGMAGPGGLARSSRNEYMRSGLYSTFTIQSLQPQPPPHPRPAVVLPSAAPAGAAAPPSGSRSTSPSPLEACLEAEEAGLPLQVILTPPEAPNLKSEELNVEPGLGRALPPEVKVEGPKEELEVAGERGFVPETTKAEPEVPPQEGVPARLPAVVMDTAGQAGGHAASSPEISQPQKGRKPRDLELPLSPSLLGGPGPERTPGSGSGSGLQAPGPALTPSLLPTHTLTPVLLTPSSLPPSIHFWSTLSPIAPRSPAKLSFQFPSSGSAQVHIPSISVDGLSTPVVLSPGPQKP
In short: as §1

[3] = biological target: T3, GABPA (Homo sapiens, UniProt Q06546 1-454); details: protein: recombinant; tags: N-terminal GST; dsDNA, one strand shown
T3 sequence: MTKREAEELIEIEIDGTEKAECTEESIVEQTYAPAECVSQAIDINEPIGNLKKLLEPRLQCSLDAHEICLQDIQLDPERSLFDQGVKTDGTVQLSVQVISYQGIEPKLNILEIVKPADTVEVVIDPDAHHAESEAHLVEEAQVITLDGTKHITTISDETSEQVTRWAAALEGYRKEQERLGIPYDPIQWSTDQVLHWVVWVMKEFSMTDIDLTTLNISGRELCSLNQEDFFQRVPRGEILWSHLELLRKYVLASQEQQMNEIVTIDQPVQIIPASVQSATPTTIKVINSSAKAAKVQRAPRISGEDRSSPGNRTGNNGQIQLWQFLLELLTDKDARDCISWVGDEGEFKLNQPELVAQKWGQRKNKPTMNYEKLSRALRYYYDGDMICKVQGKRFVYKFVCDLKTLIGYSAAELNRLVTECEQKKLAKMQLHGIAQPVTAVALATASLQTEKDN
In short: as §1

[4] = biological target: T4, ERG (Homo sapiens, UniProt P11308 1-479); details: protein: recombinant; tags: N-terminal GST; dsDNA, one strand shown
T4 sequence: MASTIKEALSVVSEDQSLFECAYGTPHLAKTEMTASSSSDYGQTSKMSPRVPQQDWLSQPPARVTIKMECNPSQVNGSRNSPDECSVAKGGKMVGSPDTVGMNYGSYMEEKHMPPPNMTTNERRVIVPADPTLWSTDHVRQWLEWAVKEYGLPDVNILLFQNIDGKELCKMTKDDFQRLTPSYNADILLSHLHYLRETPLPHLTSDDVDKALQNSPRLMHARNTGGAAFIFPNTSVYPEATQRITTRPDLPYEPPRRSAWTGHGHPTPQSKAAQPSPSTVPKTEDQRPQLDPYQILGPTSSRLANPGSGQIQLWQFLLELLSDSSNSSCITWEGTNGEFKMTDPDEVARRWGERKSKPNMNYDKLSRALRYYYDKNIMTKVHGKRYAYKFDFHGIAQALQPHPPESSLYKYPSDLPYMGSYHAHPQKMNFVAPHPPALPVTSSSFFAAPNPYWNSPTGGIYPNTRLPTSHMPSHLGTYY
In short: as §1

[5] = biological target: ELF1 (Homo sapiens, UniProt P32519 1-619); details: protein: recombinant; tags: N-terminal GST; dsDNA, one strand shown
In short: as §1

[6] = biological target: T5, EHF (Homo sapiens, UniProt Q9NZC4 1-300); details: protein: recombinant; tags: N-terminal GST; dsDNA, one strand shown
T5 sequence: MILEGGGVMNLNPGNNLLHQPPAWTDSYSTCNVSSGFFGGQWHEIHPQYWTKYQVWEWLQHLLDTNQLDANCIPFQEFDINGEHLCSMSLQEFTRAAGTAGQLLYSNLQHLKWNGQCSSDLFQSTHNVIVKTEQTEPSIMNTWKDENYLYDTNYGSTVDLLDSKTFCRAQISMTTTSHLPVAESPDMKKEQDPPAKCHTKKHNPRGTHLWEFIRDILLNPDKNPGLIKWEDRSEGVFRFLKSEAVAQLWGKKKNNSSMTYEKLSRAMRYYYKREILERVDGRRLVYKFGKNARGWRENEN
In short: as §1

[7] = biological target: SPI1 (Homo sapiens, UniProt P17947 1-270); details: protein: recombinant; tags: N-terminal GST; dsDNA, one strand shown
In short: as §1

[8] = biological target: SPIB (Homo sapiens, UniProt Q01892 1-262); details: protein: recombinant; tags: N-terminal GST; dsDNA, one strand shown
In short: as §1

[9] = biological target: T6, ELK3 (Homo sapiens, UniProt P41970 1-407); details: protein: recombinant; tags: N-terminal GST; dsDNA, one strand shown
T6 sequence: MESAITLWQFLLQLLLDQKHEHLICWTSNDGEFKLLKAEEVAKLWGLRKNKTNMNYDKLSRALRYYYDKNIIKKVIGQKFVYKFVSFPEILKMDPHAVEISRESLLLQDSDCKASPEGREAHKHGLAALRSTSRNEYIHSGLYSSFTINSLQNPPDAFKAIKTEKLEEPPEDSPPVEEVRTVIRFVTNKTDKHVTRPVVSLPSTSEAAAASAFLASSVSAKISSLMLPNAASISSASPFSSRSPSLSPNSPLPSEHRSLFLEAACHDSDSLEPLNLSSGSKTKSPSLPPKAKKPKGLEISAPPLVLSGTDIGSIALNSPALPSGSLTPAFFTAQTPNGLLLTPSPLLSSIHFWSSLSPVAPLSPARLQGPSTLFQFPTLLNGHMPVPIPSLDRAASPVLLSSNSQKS
In short: as §1

[10] = biological target: T7, FEV (Homo sapiens, UniProt Q99581 1-238); details: protein: recombinant; tags: N-terminal GST; dsDNA, one strand shown
T7 sequence: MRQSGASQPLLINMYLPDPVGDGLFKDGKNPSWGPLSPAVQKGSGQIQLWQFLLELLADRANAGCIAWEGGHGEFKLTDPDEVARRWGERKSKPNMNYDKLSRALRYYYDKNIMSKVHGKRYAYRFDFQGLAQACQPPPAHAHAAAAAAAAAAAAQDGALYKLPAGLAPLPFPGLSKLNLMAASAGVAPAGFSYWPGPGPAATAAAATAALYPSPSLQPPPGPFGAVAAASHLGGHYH
In short: as §1

[11] = biological target: ETV5 (Homo sapiens, UniProt P41161 1-510); details: protein: recombinant; tags: N-terminal GST; dsDNA, one strand shown
In short: as §1

[12] = biological target: HSF1 (Homo sapiens, UniProt Q00613 1-529); details: protein: recombinant; tags: N-terminal GST; chain copies: 3; dsDNA, one strand shown
In short: as §1

[13] = biological target: T8, SPIC (Homo sapiens, UniProt Q8N5J4 1-248); details: protein: recombinant; tags: N-terminal GST; dsDNA, one strand shown
T8 sequence: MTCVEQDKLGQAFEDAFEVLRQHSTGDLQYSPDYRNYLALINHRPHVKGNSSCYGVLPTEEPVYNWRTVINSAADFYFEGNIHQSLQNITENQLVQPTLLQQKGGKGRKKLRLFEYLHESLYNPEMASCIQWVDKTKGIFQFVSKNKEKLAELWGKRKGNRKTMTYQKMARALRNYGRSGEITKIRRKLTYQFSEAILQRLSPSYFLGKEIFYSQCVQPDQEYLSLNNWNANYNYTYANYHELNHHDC
In short: as §1

[14] = biological target: ELF4 (Homo sapiens, UniProt Q99607 1-663); details: protein: recombinant; tags: N-terminal GST; dsDNA, one strand shown
In short: as §1

[15] = biological target: T9, ELK4 (Homo sapiens, UniProt P28324-2 1-405); details: protein: recombinant; tags: N-terminal GST; dsDNA, one strand shown
T9 sequence: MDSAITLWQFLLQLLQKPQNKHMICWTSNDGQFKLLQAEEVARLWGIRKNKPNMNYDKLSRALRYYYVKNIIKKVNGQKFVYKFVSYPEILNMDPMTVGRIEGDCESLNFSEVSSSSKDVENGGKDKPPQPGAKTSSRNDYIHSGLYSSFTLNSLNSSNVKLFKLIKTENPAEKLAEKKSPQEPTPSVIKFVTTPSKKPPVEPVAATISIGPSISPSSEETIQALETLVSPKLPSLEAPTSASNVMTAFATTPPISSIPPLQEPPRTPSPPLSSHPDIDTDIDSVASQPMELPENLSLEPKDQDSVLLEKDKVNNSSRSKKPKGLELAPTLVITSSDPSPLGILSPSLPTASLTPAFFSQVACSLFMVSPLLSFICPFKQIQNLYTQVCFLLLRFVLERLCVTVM
In short: as §1

[16] = biological target: T10, ETV2 (Homo sapiens, UniProt O00321 1-342); details: protein: recombinant; tags: N-terminal GST; dsDNA, one strand shown
T10 sequence: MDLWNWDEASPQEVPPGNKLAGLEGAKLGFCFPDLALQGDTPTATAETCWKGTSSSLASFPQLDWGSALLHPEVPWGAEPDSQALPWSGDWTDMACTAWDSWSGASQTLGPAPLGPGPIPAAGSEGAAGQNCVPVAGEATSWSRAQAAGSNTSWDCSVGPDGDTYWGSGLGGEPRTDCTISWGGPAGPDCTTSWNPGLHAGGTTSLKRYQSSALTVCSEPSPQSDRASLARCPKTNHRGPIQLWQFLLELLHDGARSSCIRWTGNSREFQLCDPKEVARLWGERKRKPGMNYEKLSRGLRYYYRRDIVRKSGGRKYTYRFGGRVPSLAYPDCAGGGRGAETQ
In short: as §1

[17] = biological target: T11, ELF3 (Homo sapiens, UniProt P78545 1-371); details: protein: recombinant; tags: N-terminal GST; dsDNA, one strand shown
T11 sequence: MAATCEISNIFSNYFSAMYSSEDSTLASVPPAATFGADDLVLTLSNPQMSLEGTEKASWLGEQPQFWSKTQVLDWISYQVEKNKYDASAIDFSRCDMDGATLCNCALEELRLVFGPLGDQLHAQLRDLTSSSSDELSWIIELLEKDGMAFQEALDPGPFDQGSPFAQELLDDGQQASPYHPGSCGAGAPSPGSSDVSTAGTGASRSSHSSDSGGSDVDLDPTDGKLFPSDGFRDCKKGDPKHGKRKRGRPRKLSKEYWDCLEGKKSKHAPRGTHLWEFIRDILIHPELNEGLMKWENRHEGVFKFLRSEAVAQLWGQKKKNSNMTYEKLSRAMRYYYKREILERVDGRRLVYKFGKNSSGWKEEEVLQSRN
In short: as §1

[18] = biological target: CRX (Homo sapiens, UniProt O43186 1-299); details: protein: recombinant; tags: N-terminal GST; dsDNA, one strand shown
In short: as §1

[19] = biological target: ETV1 (Homo sapiens, UniProt P50549 1-477); details: protein: recombinant; tags: N-terminal GST; dsDNA, one strand shown
In short: as §1

CRX, sequence (O43186 whole entry): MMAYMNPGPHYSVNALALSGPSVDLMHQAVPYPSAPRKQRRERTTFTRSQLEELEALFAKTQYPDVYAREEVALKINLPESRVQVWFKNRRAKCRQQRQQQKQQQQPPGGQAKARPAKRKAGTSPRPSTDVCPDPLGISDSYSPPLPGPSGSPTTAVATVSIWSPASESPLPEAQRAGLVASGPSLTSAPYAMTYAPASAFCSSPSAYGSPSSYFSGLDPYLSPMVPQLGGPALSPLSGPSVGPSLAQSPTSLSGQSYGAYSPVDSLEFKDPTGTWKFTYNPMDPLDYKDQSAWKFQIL
ELF1, sequence (P32519 whole entry): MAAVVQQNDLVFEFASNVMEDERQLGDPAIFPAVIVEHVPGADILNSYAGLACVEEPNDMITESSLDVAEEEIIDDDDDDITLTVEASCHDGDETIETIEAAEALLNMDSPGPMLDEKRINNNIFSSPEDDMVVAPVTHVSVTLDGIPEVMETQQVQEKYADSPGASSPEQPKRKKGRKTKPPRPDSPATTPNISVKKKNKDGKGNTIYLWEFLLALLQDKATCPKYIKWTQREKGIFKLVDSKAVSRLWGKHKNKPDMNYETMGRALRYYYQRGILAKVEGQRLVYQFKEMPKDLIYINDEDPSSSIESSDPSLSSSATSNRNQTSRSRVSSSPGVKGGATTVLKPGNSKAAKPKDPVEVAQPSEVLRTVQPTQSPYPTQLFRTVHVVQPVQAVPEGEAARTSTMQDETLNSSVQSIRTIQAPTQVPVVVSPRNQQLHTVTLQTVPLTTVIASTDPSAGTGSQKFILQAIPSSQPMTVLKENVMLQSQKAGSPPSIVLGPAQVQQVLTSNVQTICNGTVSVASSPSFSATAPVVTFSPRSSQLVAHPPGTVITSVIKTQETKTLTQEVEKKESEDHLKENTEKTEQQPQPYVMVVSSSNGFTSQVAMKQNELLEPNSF
ETV5, sequence (P41161 whole entry): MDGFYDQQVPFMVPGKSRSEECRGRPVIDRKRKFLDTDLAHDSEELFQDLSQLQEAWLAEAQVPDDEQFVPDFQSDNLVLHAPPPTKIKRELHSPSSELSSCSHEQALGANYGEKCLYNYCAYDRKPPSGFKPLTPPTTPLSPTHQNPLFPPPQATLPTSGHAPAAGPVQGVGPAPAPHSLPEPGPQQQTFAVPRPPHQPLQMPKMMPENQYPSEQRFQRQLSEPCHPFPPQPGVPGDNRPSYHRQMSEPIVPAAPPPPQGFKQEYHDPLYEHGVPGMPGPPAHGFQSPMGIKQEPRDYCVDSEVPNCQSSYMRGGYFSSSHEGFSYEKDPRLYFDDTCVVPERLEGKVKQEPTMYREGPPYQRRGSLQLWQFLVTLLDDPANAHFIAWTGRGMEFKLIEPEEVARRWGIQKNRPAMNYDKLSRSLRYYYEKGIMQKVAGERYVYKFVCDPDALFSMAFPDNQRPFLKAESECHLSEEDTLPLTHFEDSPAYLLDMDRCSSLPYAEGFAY
HSF1, sequence (Q00613 whole entry): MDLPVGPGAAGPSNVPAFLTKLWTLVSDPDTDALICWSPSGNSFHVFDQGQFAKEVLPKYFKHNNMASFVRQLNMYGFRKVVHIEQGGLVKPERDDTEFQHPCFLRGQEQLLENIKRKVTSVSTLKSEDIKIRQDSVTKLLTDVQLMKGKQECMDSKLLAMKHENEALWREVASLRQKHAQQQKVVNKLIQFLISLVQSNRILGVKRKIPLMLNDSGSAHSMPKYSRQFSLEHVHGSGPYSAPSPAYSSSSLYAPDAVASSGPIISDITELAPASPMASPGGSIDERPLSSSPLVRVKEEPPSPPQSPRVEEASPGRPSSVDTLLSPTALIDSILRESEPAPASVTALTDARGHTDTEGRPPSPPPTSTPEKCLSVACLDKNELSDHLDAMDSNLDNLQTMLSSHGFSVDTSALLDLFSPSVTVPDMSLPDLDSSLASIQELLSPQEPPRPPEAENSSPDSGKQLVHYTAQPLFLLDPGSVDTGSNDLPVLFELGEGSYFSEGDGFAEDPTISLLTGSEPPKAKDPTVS
SPIB, sequence (Q01892 whole entry): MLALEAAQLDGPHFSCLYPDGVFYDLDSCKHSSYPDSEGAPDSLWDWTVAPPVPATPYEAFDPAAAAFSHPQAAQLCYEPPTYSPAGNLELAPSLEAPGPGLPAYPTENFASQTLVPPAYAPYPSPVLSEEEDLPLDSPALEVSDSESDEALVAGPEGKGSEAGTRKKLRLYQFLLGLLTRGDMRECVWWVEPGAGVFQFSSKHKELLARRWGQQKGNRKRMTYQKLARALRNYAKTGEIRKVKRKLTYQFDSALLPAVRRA
ETV1, sequence (P50549 whole entry): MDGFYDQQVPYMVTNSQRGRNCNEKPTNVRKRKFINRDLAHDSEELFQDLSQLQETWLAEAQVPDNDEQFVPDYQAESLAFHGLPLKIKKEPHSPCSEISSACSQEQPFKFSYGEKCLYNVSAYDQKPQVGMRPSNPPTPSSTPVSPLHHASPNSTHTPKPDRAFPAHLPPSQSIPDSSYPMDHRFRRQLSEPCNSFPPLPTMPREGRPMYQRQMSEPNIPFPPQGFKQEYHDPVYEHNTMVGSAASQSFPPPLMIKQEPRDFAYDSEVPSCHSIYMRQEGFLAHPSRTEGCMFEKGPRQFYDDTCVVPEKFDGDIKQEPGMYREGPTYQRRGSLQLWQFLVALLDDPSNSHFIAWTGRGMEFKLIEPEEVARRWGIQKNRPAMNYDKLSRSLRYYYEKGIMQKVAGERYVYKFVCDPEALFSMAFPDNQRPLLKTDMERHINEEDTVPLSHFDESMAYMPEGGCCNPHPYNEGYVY
ELF4, sequence (Q99607 whole entry): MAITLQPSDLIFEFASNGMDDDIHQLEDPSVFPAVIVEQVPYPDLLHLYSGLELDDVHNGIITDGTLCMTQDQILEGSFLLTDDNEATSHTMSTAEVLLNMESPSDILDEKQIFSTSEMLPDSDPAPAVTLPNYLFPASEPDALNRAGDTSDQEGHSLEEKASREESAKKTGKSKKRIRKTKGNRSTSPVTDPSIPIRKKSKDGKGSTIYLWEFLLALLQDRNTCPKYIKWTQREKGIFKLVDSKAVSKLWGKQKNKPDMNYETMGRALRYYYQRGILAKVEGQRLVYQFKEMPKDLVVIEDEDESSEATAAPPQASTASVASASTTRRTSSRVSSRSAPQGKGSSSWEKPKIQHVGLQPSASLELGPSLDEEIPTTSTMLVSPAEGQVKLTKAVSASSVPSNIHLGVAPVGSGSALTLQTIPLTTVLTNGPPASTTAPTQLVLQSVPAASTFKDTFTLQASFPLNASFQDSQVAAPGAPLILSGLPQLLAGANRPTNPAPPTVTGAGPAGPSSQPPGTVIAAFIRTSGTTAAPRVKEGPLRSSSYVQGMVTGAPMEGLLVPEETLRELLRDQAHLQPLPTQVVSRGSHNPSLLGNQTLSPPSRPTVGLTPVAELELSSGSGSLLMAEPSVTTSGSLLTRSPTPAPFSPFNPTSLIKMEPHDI

## TACGCT
[1]
  binding signal: 1.3 fold enrichment (6-mer frequency, TF over GST control)
[2]
  binding signal: 1.26 fold enrichment (6-mer frequency, TF over GST control)
[3]
  binding signal: 1.4 fold enrichment (6-mer frequency, TF over GST control)
[4]
  binding signal: 1.34 fold enrichment (6-mer frequency, TF over GST control)
[5]
  binding signal: 1.34 fold enrichment (6-mer frequency, TF over GST control)
[6]
  binding signal: 1.25 fold enrichment (6-mer frequency, TF over GST control)
[7]
  binding signal: 1.31 fold enrichment (6-mer frequency, TF over GST control)
[8]
  binding signal: 1.18 fold enrichment (6-mer frequency, TF over GST control)
[9]
  binding signal: 1.36 fold enrichment (6-mer frequency, TF over GST control)
[10]
  binding signal: 1.32 fold enrichment (6-mer frequency, TF over GST control)
[11]
  binding signal: 1.3 fold enrichment (6-mer frequency, TF over GST control)
[12]
  binding signal: 1.28 fold enrichment (6-mer frequency, TF over GST control)
[13]
  binding signal: 1.21 fold enrichment (6-mer frequency, TF over GST control)
[14]
  binding signal: 1.39 fold enrichment (6-mer frequency, TF over GST control)
[15]
  binding signal: 1.26 fold enrichment (6-mer frequency, TF over GST control)
[16]
  binding signal: 1.23 fold enrichment (6-mer frequency, TF over GST control)
[17]
  binding signal: 1.29 fold enrichment (6-mer frequency, TF over GST control)
[18]
  binding signal: 1.48 fold enrichment (6-mer frequency, TF over GST control)
[19]
  binding signal: 1.25 fold enrichment (6-mer frequency, TF over GST control)
